Source: PubChem BioAssay (EPA / NIEHS)
Results filed as inconclusive are left out. The source made the active and inactive calls. Rule for the calls, unless noted: active = hit-call score of the fitted dose curve at least 0.9, where 1 is the maximum; inactive = score below 0.9.

Tests used:
[1] = biological target: Retinoic acid receptor RXR-alpha (Homo sapiens) (UniProt P19793); assay: ATG_RXRa_TRANS: Attagene TRANS-FACTORIAL HepG2 Assay for human Retinoid X Receptor alpha (RXRa) (AID 2283012; active = hit-call score of the fitted dose curve at least 0.9, where 1 is the maximum)
Summary of the method: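 HepG2 cells transiently transfected with GAL4-UAS reporter units and chimeric RXRa-Gal4 protein, treated 24 h. Reporter mRNA measured by RT-PCR, fluorescent labelling, HpaI digestion and capillary electrophoresis. Induction fitted against DMSO.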

[2] = biological target: human Retinoid X Receptor beta (RXRb), RXRB (gene 6257) (UniProt P28702); assay: ATG_RXRb_TRANS: Attagene TRANS-FACTORIAL HepG2 Assay for human Retinoid X Receptor beta (RXRb) (AID 2283013; active = hit-call score of the fitted dose curve at least 0.9, where 1 is the maximum)
Summary of the method: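 HepG2 cells were transiently transfected with multiplexed GAL4-UAS reporters and a chimeric RXRb-Gal4 construct, then exposed for 24 h. Reporter mRNA was quantified by RT-PCR, FAM labeling, HpaI digestion and capillary electrophoresis; gain of signal was scored against DMSO.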

[3] = read-out: E-selectin (Homo sapiens) (UniProt P16581); assay: BSK_3C_Eselectin: BioMAP Diversity Plus: 3C Assay for Eselectin Biomarker Activity (AID 2283015); settings: primary human endothelial cells (HUVEC); actives raise or lower the signal
Summary of the method: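 Primary human umbilical vein endothelial cells (3C system) were dosed with chemical and cell-surface E-selectin measured by ELISA 24 h later. Bidirectional curve fitting used DMSO as negative control and baseline.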

[4] = read-out: Monocyte Chemoattractant Protein-1 (MCP1), CCL2 (gene 6347); assay: BSK_3C_MCP1: BioMAP Diversity Plus: 3C Assay for Monocyte Chemoattractant Protein-1 (MCP1) Biomarker Activity (AID 2283017); settings: primary human endothelial cells (HUVEC); actives raise or lower the signal
Summary of the method: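 Primary human umbilical vein endothelial cells (3C system) were exposed to test chemical for 24 h, after which MCP-1 was quantified by ELISA. Activity was fitted bidirectionally against DMSO as negative control and baseline.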

[5] = read-out: Monocyte Chemoattractant Protein-1 (MCP1), CCL2 (gene 6347); assay: BSK_4H_MCP1: BioMAP Diversity Plus: 4H Assay for Monocyte Chemoattractant Protein-1 (MCP1) Biomarker Activity (AID 2283018); settings: primary human endothelial cells (HUVEC); actives raise or lower the signal
Summary of the method: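 Human umbilical vein endothelial cells (4H system) exposed to chemicals for 24 h in 96-well format. MCP-1 measured by ELISA; bidirectional fitting against DMSO, with SRB total-protein staining in parallel cultures for cytotoxicity.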

[6] = read-out: Human Leukocyte Antigen - DR isotype (HLADR), HLA-DRA (gene 3122); assay: BSK_3C_HLADR: BioMAP Diversity Plus: 3C Assay for Human Leukocyte Antigen - DR isotype (HLADR) Biomarker Activity (AID 2283019); settings: primary human endothelial cells (HUVEC); actives raise or lower the signal
Summary of the method: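 Primary human umbilical vein endothelial cells (3C system) were dosed with compound and cell-surface HLA-DR was quantified by ELISA at 24 h. Activity was fitted bidirectionally against DMSO as negative control and baseline.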

[7] = read-out: Interleukin-8 (IL8), CXCL8 (gene 3576); assay: BSK_3C_IL8: BioMAP Diversity Plus: 3C Assay for Interleukin-8 (IL8) Biomarker Activity (AID 2283020); settings: primary human endothelial cells (HUVEC); actives raise or lower the signal
Summary of the method: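 Primary human umbilical vein endothelial cells were dosed for 24 h. IL-8 was quantified by ELISA and fitted bidirectionally against DMSO. Cytotoxicity was assessed in parallel cultures by SRB staining at 560 nm.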

[8] = read-out: Monokine induced gamma interferon (MIG), CXCL9 (gene 4283); assay: BSK_3C_MIG: BioMAP Diversity Plus: 3C Assay for Monokine induced gamma interferon (MIG) Biomarker Activity (AID 2283021); settings: primary human endothelial cells (HUVEC); actives raise or lower the signal;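 for AC50: MIG protein level measured by immunoassay in the treated endothelial cultures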
Summary of the method: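 HUVEC primary endothelial cultures dosed with chemical; MIG quantified by ELISA at 24 h. Data fitted bidirectionally against DMSO control, with parallel SRB total-protein staining for cytotoxicity.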

[9] = biological target: human Vitamin D Receptor (VDR), VDR (gene 7421) (UniProt P11473); assay: ATG_VDR_TRANS: Attagene TRANS-FACTORIAL HepG2 Assay for human Vitamin D Receptor (VDR) (AID 2283022; active = hit-call score of the fitted dose curve at least 0.9, where 1 is the maximum)
Summary of the method: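 HepG2 cells were transiently transfected with multiple GAL4-UAS reporter units, so signal reflects exogenous chimeric receptor-Gal4 activity. After 24 h compound exposure, reporter mRNA was measured by RT-PCR, fluorescent labelling and capillary electrophoresis, fitted for gain of signal versus DMSO.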

[10] = read-out: Interleukin-1 alpha (IL1a), IL1A (gene 3552); assay: BSK_BE3C_IL1a: BioMAP Diversity Plus: BE3C Assay for Interleukin-1 alpha (IL1a) Biomarker Activity (AID 2283016); settings: primary human bronchial epithelial cells; actives raise or lower the signal
Summary of the method: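 Human primary bronchial epithelial cells, 24 h chemical exposure; IL-1a quantified by ELISA, fitted bidirectionally against DMSO. Cytotoxicity assessed in parallel by SRB total-protein staining at the time of measurement.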

Measured: AC50

Chain of human Vitamin D Receptor (VDR), VDR (gene 7421) (P11473 whole entry, looked up, the tested form may be a part): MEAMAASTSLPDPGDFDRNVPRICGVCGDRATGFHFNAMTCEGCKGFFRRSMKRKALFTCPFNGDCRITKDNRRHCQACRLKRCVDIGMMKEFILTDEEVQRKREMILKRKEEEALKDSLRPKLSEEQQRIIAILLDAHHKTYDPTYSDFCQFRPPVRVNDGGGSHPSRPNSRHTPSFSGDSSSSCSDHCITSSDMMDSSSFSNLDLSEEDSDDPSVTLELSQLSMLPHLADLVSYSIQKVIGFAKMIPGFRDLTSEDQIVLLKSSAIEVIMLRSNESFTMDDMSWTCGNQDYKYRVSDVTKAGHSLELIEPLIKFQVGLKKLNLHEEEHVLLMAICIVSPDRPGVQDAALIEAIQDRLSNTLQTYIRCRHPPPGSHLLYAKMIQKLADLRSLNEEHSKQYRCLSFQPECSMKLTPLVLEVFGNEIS
Chain of human Retinoid X Receptor beta (RXRb), RXRB (gene 6257) (P28702 whole entry, looked up, the tested form may be a part): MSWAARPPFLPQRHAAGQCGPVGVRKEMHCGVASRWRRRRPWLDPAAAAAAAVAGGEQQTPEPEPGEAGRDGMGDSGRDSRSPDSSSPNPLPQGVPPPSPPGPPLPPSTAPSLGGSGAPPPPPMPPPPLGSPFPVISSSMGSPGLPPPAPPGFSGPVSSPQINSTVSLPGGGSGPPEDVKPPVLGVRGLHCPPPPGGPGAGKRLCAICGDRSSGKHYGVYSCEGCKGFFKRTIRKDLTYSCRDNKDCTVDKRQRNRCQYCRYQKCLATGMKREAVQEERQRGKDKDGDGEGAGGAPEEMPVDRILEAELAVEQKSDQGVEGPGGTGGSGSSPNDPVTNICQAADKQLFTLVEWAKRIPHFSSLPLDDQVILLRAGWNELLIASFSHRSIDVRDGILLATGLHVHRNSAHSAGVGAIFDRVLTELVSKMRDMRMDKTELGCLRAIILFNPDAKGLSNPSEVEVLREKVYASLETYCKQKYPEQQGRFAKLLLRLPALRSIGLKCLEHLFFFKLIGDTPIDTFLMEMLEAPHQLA
Chain of Retinoic acid receptor RXR-alpha (Homo sapiens) (P19793 whole entry, looked up, the tested form may be a part): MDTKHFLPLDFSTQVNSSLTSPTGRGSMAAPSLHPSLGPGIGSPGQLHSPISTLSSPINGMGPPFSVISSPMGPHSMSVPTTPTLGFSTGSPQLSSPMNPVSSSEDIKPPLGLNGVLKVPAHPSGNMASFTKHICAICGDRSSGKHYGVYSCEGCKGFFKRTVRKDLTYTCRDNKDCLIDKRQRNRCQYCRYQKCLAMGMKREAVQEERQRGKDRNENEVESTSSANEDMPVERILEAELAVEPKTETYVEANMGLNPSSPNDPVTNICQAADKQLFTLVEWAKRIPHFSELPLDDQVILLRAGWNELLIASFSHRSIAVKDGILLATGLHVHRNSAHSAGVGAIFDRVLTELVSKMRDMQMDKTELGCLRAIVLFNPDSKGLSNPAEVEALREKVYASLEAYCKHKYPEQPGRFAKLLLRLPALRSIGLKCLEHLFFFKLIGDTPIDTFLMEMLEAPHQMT
Chain of E-selectin (Homo sapiens) (P16581 whole entry, looked up): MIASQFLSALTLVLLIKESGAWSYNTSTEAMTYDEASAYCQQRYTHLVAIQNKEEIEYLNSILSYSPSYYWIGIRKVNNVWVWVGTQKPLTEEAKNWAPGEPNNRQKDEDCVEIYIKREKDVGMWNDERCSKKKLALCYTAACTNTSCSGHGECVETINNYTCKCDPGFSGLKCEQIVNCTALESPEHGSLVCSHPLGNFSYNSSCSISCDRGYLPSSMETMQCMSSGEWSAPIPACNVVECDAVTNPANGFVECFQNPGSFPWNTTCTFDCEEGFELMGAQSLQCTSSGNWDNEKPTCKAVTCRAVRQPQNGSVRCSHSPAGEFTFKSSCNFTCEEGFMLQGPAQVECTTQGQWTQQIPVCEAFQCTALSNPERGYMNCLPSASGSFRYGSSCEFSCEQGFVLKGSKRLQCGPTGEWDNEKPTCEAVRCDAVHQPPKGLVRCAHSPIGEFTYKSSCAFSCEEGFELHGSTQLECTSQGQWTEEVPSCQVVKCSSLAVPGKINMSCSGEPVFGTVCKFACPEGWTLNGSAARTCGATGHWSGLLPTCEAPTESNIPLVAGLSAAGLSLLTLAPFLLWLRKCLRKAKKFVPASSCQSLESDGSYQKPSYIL

CCCCCCCCCCCCCCCO
inactive: [1] | [8] | [9]
active: [2] 27.5 µM | [3] 26.9 µM | [4] 32.6 µM | [5] 29.1 µM | [6] 31.4 µM | [7] 31.2 µM

O=C(OC[C@H]1O[C@@H](OC(=O)c2cc(O)c(O)c(OC(=O)c3cc(O)c(O)c(O)c3)c2)[C@H](OC(=O)c2cc(O)c(O)c(OC(=O)c3cc(O)c(O)c(O)c3)c2)[C@@H](OC(=O)c2cc(O)c(O)c(OC(=O)c3cc(O)c(O)c(O)c3)c2)[C@@H]1OC(=O)c1cc(O)c(O)c(OC(=O)c2cc(O)c(O)c(O)c2)c1)c1cc(O)c(O)c(OC(=O)c2cc(O)c(O)c(O)c2)c1
active: [10] 7.85 µM | [4] 9.09 µM | [5] 6.1 µM
inactive: [1] | [3] | [7] | [8]

CC(C)=CCC/C(C)=C/CO
not listed: [6]
inactive: all other assays above

COCCOc1cc2cc(C(=O)NC3CCN(C(C)C)CC3)n(CC(=O)Nc3ccc(Cl)cn3)c2cn1
not listed: [7] | [9] | [10]
inactive: all other assays above

Nc1cccc(N)c1
not listed: [2] | [6]
inactive: all other assays above

O=C(CCCCCCCCc1cccnc1)N1CCC(C=C(c2ccccc2)c2ccccc2)CC1
inactive: [1]
active: [3] 19.4 µM | [10] 27.3 µM | [4] 8.66 µM | [5] 5.75 µM | [6] 6.54 µM | [8] 14.2 µM | [9] 100 µM

CCCCCCCCO
not listed: [2]
inactive: all other assays above

C=CCCCCCCCCC(=O)O
not listed: [2] | [6]
inactive: all other assays above

COCCOCCOCCOC
inactive: [1] | [2] | [3] | [4] | [5] | [8]

CC(O)CN(CCN(CC(C)O)CC(C)O)CC(C)O (stereo unspecified)
not listed: [2] | [7]
inactive: all other assays above

Cc1[nH]cnc1C[C@H]1CCc2c(C)c3ccccc3n2C1=O
active: [4] 27.5 µM | [5] 22.9 µM | [6] 29.4 µM | [7] 22.4 µM
inactive: [1] | [3] | [8] | [9]

O=C1OC(=O)C2C3C=CC(C3)C12 (stereo unspecified)
not listed: [2] | [7] | [10]
inactive: all other assays above

O=c1[nH]c2ccc(S(=O)CCN3CCC(Cc4ccc(F)cc4)CC3)cc2o1 (stereo unspecified)
active: [5] 4.88 µM
not listed: [2] | [7] | [10]
inactive: all other assays above

CC(C)CC(C)(O)C#CC(C)(O)CC(C)C (stereo unspecified)
inactive: [1] | [3] | [4] | [5] | [7] | [8]

CC(C)=CCCC(C)=CC=O
inactive: [1] | [3] | [4] | [5] | [8] | [9]

Nc1nc2ncc(CNc3ccc(C(=O)N[C@@H](CCC(=O)O)C(=O)O)cc3)nc2c(=O)[nH]1
not listed: [2] | [7] | [10]
inactive: all other assays above

COC(=O)c1c(Cl)c(Cl)c(C(=O)OC)c(Cl)c1Cl
not listed: [2] | [9] | [10]
inactive: all other assays above

CCOCCOCCOCCO
inactive: [1] | [3] | [4] | [5] | [8] | [9]

COC(=O)c1ccccc1O
inactive: [1] | [3] | [4] | [5] | [8]

O=C(O)CCN(C1(C(=O)NO)CCCC1)S(=O)(=O)c1ccc(Oc2ccc(F)cc2)cc1
inactive: [1] | [3] | [4] | [5] | [8] | [9]

CCC(C)(C)C(=O)O[C@H]1C[C@@H](C)C=C2C=C[C@H](C)[C@H](CC[C@@H]3C[C@@H](O)CC(=O)O3)[C@H]21
active: [3] 30.2 µM | [10] 33.1 µM | [4] 18.6 µM | [5] 0.392 µM
inactive: [1] | [8]

CC(C)CCCCCCOC(=O)c1ccc(C(=O)OCCCCCCC(C)C)c(C(=O)OCCCCCCC(C)C)c1
inactive: [1] | [3] | [4] | [5] | [7] | [8]
